Results taken from the supplement of paper PMC6555819.

Each sequence was assayed on FXR:RXRa (NR concentration 270 nM, RXRa partner concentration 90 nM) (assay: PBM binding z-score (relative to random genomic background probes); higher = stronger binding; sequences stand for … in GC…GCGATTGACAGCGTAGAATGAAGG).
Method in brief: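 Each nuclear receptor dimer, without ligand, was incubated for 1 h on custom Agilent 4×180K protein-binding microarrays. Binding was detected with antibodies against each partner (one per run), and scanned fluorescence was regression-normalized. The binding z-scores are referenced to random human genomic background probes.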

CTATGTAGGTTAAGGGGGTCATTCAGTTTGAAAG was tested. Which PBM binding z-score did it give?
The PBM binding z-score was 5.62.

CCGAGTAGGTTACGAGGGGGCATGCAGTGCGAAT was tested. Which PBM binding z-score did it give?
The PBM binding z-score was 1.91.

TCGAGCAGGTTACGGGGGCATTCAGGGATGAAGA was tested. Which PBM binding z-score did it give?
Its PBM binding z-score is 2.74.

How did the PBM binding z-score turn out when CTATGTAGGTTAAGGGGGCCATTCAGTTTGAAAG was run?
Its PBM binding z-score is 1.41.

Which PBM binding z-score does the source give for TCGGGTAGGTTACGGGGGCATTCAGGGATGAAGA here?
The PBM binding z-score was 3.9.

For CTATGTAGGTTAAGGGGGTCTTTCAGTTTGAAAG, which PBM binding z-score is on record?
The PBM binding z-score was 0.885.

With CTGTGTAGGTTAAGGGGGTCATTCAGTTTGAAAG as the sequence, how does the PBM binding z-score read?
The PBM binding z-score was 5.15.

Which PBM binding z-score does the source give for CTATGTAGATTAAGGGGGTCATTCAGTTTGAAAG here?
The PBM binding z-score was 4.51.

With CCGAGTAGGTTACGAGGGGGTATTCAGTGCGAAT as the sequence, how does the PBM binding z-score read?
Its PBM binding z-score is 1.23.

With TCGAGTAGGTTAAGGGGGCATTCAGGGATGAAGA as the sequence, how does the PBM binding z-score read?
Its PBM binding z-score is 2.95.

With CCGATTAGGTTACGAGGGGGCATTCAGTGCGAAT as the sequence, how does the PBM binding z-score read?
The PBM binding z-score was 2.54.

CTATGTAGGTTAAGCGGGTCATTCAGTTTGAAAG was tested. Which PBM binding z-score did it give?
The PBM binding z-score was 2.56.

How did the PBM binding z-score turn out when CTATGTAGGTTAAGGGGGTCATGCAGTTTGAAAG was run?
The PBM binding z-score was 5.42.

For CTATGTAGGTTAAGGGGGGCATTCAGTTTGAAAG, which PBM binding z-score is on record?
Its PBM binding z-score is 3.22.

Which PBM binding z-score does the source give for CTATGTAGGTTAAAGGGGTCATTCAGTTTGAAAG here?
Its PBM binding z-score is 6.38.

How did the PBM binding z-score turn out when CCGAGTAGGTCACGAGGGGGCATTCAGTGCGAAT was run?
Its PBM binding z-score is 6.09.

TCGAGTAGGTTATGGGGGCATTCAGGGATGAAGA was tested. Which PBM binding z-score did it give?
Its PBM binding z-score is 1.82.

With CTGAGTAGGTTACGAGGGGGCATTCAGTGCGAAT as the sequence, how does the PBM binding z-score read?
Its PBM binding z-score is 1.65.

For TCGAGTAGGTTACGGGGGCATTCCGGGATGAAGA, which PBM binding z-score is on record?
Its PBM binding z-score is 2.68.

CCGAGTAGGTTAAGAGGGGGCATTCAGTGCGAAT was tested. Which PBM binding z-score did it give?
Its PBM binding z-score is 3.24.

TCGAGTACGTTACGGGGGCATTCAGGGATGAAGA was tested. Which PBM binding z-score did it give?
The PBM binding z-score was 2.24.

Which PBM binding z-score does the source give for CTATGTAGGTAAAGGGGGTCATTCAGTTTGAAAG here?
Its PBM binding z-score is 4.07.
